# Measurements: PubChem BioAssay AID493152 (Sanford-Burnham Center for Chemical Genomics, 2011)
# The list shows a part of the results. Activity calls are given as the source filed them.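 The calls were made as follows: active = inhibition reaching a set limit in any replicate at 20 µM, the limit being 80% of the first screen's; inactive = the rest.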
# Target: DNA dC->dU-editing enzyme APOBEC-3G (Homo sapiens) (UniProt Q9HC16)
# Assay: human A3G ssDNA deamination inhibition, hit confirmation – biochemical, fluorescence, single-stranded DNA substrate, single concentration (AID 493152)
# Settings: recombinant A3G ssDNA deaminase, UDG/FAM-TAMRA fluorescence; at 20 µM; stronger effect = higher value
# Sequence of DNA dC->dU-editing enzyme APOBEC-3G (Homo sapiens) (Q9HC16 whole entry, looked up): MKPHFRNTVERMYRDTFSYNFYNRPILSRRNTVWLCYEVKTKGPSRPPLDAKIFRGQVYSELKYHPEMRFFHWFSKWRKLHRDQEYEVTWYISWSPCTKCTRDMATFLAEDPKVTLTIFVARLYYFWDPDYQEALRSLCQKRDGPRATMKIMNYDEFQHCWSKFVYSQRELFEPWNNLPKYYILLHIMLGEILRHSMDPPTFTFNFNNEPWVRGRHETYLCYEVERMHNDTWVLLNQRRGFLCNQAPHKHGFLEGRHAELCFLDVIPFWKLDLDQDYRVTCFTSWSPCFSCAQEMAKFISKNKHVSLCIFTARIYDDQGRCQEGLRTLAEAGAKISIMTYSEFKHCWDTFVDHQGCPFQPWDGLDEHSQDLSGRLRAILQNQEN
smiles,measurement,value
COC(=O)N(c1ccc(OC)cc1)P1(=S)OCCC(C)O1 (stereo unspecified),inhibition,42.1% (active)
